# According to the supplement of paper PMC8728848:
# The sample as a whole holds a higher share of the strongest signals than the screen did.
# B1: Epa12 (Candida glabrata) (protein)
# chain: MGSSHHHHHHSSGLVPRGSHMLEPDNSLQIFDSFLSNPSKYPLGCSPKITNPKKGLSMELYSYPYRKKGSHPCWDPAYLDPNFPRVGYKKNKLIARVDGVSGDINFNFHPKRQCTPIADYLPPNFNYNEPITTTNFTMLLYGYFKPKVTGLHTFDISADDLLFMNFGAGNAFDCCRRDSTADTFGNYVAWAIWGRRIVRNKLTVRLDKGIYYPLRLFFNNRDYYGQMRLTFKTEHGSERITDFSDYFFSVDDTSEGCPGLITYESECADVKSSTVLETDYITIQAEKE
# Tests used:
# Assay in all cases: glycan array binding signal (z-score within array); higher = stronger binding
# Conditions in all cases: glycan notation: IUPAC condensed, linker removed
# [1] = target: Gal(b1-4)GlcNAc(b1-3)[Gal(b1-4)GlcNAc(b1-6)]Gal(b1-4)GlcNAc
# Outline: (§1)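 Arrays were curated from the Consortium for Functional Glycomics database, 3228 in total, and kept only where the protein sequence was available. Binding is expressed as a within-array Z-score. This score was averaged across arrays of the same protein sequence at different concentrations or buffers and across linkers, and negative values can be read as non-binding.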
# Gal3S(b1-4)Glc6S = target: Gal3S(b1-4)Glc6S
# Outline: as §1
# Gal6S(b1-3)GlcNAc6S = target: Gal6S(b1-3)GlcNAc6S
# Outline: as §1
# Gal6S(b1-4)Glc6S = target: Gal6S(b1-4)Glc6S
# Outline: as §1
# Gal6S(b1-4)GlcNAc = target: Gal6S(b1-4)GlcNAc
# Outline: as §1
# Gal6S(b1-4)GlcNAc6S = target: Gal6S(b1-4)GlcNAc6S
# Outline: as §1
# GalNAc(b1-6)GalNAc = target: GalNAc(b1-6)GalNAc
# Outline: as §1
# [2] = target: GlcNAc(a1-4)Gal(b1-3)GlcNAc
# Outline: as §1
# [3] = target: GlcNAc(b1-2)[GlcNAc(b1-6)]Man(a1-6)[GlcNAc(b1-2)Man(a1-3)]Man(b1-4)GlcNAc(b1-4)GlcNAc
# Outline: as §1
# GlcNAc(b1-3)Fuc = target: GlcNAc(b1-3)Fuc
# Outline: as §1
# [4] = target: GlcNAc(b1-3)Gal(b1-4)GlcNAc(b1-3)GalNAc
# Outline: as §1
# [5] = target: GlcNAc(b1-3)Gal(b1-4)GlcNAc(b1-3)[GlcNAc(b1-3)Gal(b1-4)GlcNAc(b1-3)]GalNAc
# Outline: as §1
# [6] = target: GlcNAc(b1-3)Gal(b1-4)GlcNAc(b1-6)[Gal(b1-3)]GalNAc
# Outline: as §1
# GlcNAc(b1-4)GlcNAc = target: GlcNAc(b1-4)GlcNAc
# Outline: as §1
# [7] = target: GlcNAc(b1-4)GlcNAc(b1-4)GlcNAc(b1-4)GlcNAc(b1-4)GlcNAc
# Outline: as §1
# Kdn(a2-6)Gal(b1-4)GlcNAc = target: Kdn(a2-6)Gal(b1-4)GlcNAc
# Outline: as §1
# Man(b1-4)GlcNAc = target: Man(b1-4)GlcNAc
# Outline: as §1
# [8] = target: Neu5Ac(a2-3)Gal(b1-3)GlcNAc(b1-2)Man
# Outline: as §1
# [9] = target: Neu5Ac(a2-3)Gal(b1-3)[Fuc(a1-4)]GlcNAc(b1-3)Gal(b1-3)[Fuc(a1-4)]GlcNAc
# Outline: as §1
# [10] = target: Neu5Ac(a2-3)Gal(b1-3)[Neu5Ac(a2-6)]GalNAc
# Outline: as §1
# [11] = target: Neu5Ac(a2-3)Gal(b1-4)GlcNAc
# Outline: as §1
# [12] = target: Neu5Ac(a2-3)Gal(b1-4)GlcNAc(b1-3)Gal(b1-4)GlcNAc(b1-3)Gal(b1-4)GlcNAc(b1-2)Man(a1-3)[Neu5Ac(a2-3)Gal(b1-4)GlcNAc(b1-3)Gal(b1-4)GlcNAc(b1-3)Gal(b1-4)GlcNAc(b1-2)Man(a1-6)]GalNAc
# Outline: as §1
# [13] = target: Neu5Ac(a2-3)Gal(b1-4)[Fuc(a1-3)]GlcNAc(b1-3)Gal(b1-4)GlcNAc
# Outline: as §1
# [14] = target: Neu5Ac(a2-3)Gal(b1-4)[Fuc(a1-3)]GlcNAc(b1-6)[Gal(b1-3)]GalNAc
# Outline: as §1
# [15] = target: Neu5Ac(a2-3)[GalNAc(b1-4)]Gal(b1-4)Glc
# Outline: as §1
# [16] = target: Neu5Ac(a2-6)GalNAc(b1-4)GlcNAc6S
# Outline: as §1
# Neu5Gc(a2-6)GalNAc = target: Neu5Gc(a2-6)GalNAc
# Outline: as §1
binder,measurement,setting,value
B1,glycan array binding signal (z-score),[1],-0.194
same,glycan array binding signal (z-score),Gal3S(b1-4)Glc6S,-0.255
same,glycan array binding signal (z-score),Gal6S(b1-3)GlcNAc6S,3.83
same,glycan array binding signal (z-score),Gal6S(b1-4)Glc6S,7.51
same,glycan array binding signal (z-score),Gal6S(b1-4)GlcNAc,1.98
same,glycan array binding signal (z-score),Gal6S(b1-4)GlcNAc6S,8.69
same,glycan array binding signal (z-score),GalNAc(b1-6)GalNAc,-0.347
same,glycan array binding signal (z-score),[2],-0.483
same,glycan array binding signal (z-score),[3],-0.332
same,glycan array binding signal (z-score),GlcNAc(b1-3)Fuc,-0.36
same,glycan array binding signal (z-score),[4],-0.307
same,glycan array binding signal (z-score),[5],-0.348
same,glycan array binding signal (z-score),[6],-0.32
same,glycan array binding signal (z-score),GlcNAc(b1-4)GlcNAc,-0.359
same,glycan array binding signal (z-score),[7],-0.032
same,glycan array binding signal (z-score),Kdn(a2-6)Gal(b1-4)GlcNAc,-0.005
same,glycan array binding signal (z-score),Man(b1-4)GlcNAc,-0.301
same,glycan array binding signal (z-score),[8],-0.336
same,glycan array binding signal (z-score),[9],-0.342
same,glycan array binding signal (z-score),[10],-0.335
same,glycan array binding signal (z-score),[11],-0.321
same,glycan array binding signal (z-score),[12],-0.239
same,glycan array binding signal (z-score),[13],-0.251
same,glycan array binding signal (z-score),[14],-0.245
same,glycan array binding signal (z-score),[15],-0.34
same,glycan array binding signal (z-score),[16],-0.36
same,glycan array binding signal (z-score),Neu5Gc(a2-6)GalNAc,-0.309
